According to PubChem BioAssay (Tox21):
Values joined by “and” are separate entries in the source; they are usually repeats but may differ in a detail not shown here. Identical values can stand only once. Records with an inconclusive call do not appear. A structure can be active in one record and inactive in another. Active and inactive are the calls of the source. Unless noted, calls come from the whole dose curve; as a rule, active = well fitted curve in the direction sought with a large enough effect in the repeat runs; inconclusive = weak or mixed curves; inactive = no such curve, though single readings can be large; an effect the other way counts as inactive or inconclusive.

How the values were obtained:
[1] = qHTS assay to identify small molecule antagonists of the retinoid acid receptor (RAR) signaling pathway - cell viability counter screen (AID 1159551); note: nearly all actives have a fitted effect of over 35% in size; note: potency is the fitted concentration of half-maximal effect
In short: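 Seed C3RL4 cells; next day add compound, then retinol to 1 uM final; incubate 6 h at 37 C; add CellTiter-Glo; read luminescence after 30 min at RT.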

[2] = qHTS assay to identify small molecule antagonists of the retinoic acid receptor (RAR) signaling pathway (AID 1159552; note: nearly all actives have a fitted effect of over 50% in size; note: potency is the fitted concentration of half-maximal effect)
In short: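 Retinol signaling pathway inhibitors screened in C3RL4 RARE-luciferase reporter cells seeded overnight at 37 C, then compounds added with 1 uM (final) retinol as pathway substrate. After 6 hr at 37 C, luciferase luminescence read after 30 min at room temperature.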

[3] = qHTS assay to identify small molecule agonists of the retinoic acid receptor (RAR) signaling pathway (AID 1159553); conditions: C3RL4 RARE luciferase reporter, agonist, 6 h; activation: at 73.3 µM (top of the series) unless noted; note: potency is the fitted concentration of half-maximal effect
In short: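 Activation of retinol signaling was monitored via a RARE luciferase reporter in C3RL4 cells. After 6 hr compound treatment at 37 C, detection reagent was added for 30 min at room temperature before luminescence reading.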

[4] = qHTS assay to identify small molecule antagonists of the estrogen related receptor (ERR) signaling pathway from Tox21 library - cell viability counter screen (AID 1224834); note: nearly all actives have a fitted effect of over 30% in size; note: potency is the fitted concentration of half-maximal effect
In short: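 CellTiter-Fluor fluorescence measured; ERR cells; 17.5 h compound incubation at 37 C; 30 min reagent step.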

[5] = target: Luciferin 4-monooxygenase (Photinus pyralis) (UniProt P08659); experiment: qHTS assay to identify small molecule inhibitors of firefly luciferase (AID 1224835); note: nearly all actives have a fitted effect of over 25% in size; note: potency is the fitted concentration of half-maximal effect
Chain of Luciferin 4-monooxygenase (Photinus pyralis) (P08659 whole entry, looked up): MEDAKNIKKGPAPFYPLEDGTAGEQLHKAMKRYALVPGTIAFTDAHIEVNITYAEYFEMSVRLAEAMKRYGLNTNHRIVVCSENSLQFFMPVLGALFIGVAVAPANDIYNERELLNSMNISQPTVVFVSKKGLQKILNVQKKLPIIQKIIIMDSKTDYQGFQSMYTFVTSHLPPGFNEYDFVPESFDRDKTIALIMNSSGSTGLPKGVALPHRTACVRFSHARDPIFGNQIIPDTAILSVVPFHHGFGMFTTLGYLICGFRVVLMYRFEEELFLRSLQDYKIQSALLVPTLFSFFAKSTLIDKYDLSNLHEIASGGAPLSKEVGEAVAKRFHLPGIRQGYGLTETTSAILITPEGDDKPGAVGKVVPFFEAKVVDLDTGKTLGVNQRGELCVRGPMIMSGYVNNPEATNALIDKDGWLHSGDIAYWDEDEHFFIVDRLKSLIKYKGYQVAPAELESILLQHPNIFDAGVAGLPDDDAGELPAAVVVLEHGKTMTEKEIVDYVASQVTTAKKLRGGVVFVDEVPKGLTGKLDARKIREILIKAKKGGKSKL
In short: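 Quantitative HTS format; KM concentrations of both substrates. Purified P. pyralis FLuc activity quantified from luminescence images.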

[6] = qHTS assay to identify small molecule antagonists of the constitutive androstane receptor (CAR) signaling pathway - cell viability counter screen (AID 1224837); note: nearly all actives have a fitted effect of over 45% in size; note: potency is the fitted concentration of half-maximal effect
In short: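 Using CellTiter-Fluor, viability is scored in HepG2 cells stably carrying hCAR and a 2.2kb CYP2B6 reporter after 23 hr compound exposure across 15 concentrations, with CITCO present at 50 nM.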

[7] = target: Nuclear receptor subfamily 1 group I member 3 (Homo sapiens) (UniProt Q14994); experiment: qHTS assay to identify small molecule antagonists of the constitutive androstane receptor (CAR) signaling pathway (AID 1224838);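 note: HepG2 cells stably expressing hCAR with CYP2B6 luciferase reporter stimulated by CITCO; nearly all actives have a fitted effect of over 40% in size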; note: potency is the fitted concentration of half-maximal effect
Chain of Nuclear receptor subfamily 1 group I member 3 (Homo sapiens) (Q14994 whole entry, looked up): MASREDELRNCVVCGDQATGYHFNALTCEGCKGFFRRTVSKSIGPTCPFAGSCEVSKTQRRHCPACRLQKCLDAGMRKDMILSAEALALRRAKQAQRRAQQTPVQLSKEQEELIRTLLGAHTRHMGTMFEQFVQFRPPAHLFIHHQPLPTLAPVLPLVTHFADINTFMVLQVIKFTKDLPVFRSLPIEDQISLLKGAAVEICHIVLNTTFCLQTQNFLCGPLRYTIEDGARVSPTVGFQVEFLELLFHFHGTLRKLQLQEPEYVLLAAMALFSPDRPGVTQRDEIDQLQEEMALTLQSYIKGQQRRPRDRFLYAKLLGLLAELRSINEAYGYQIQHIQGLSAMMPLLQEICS
In short: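 Reporter luminescence was quantified after 24 h exposure of hCAR/CYP2B6-2.2kb double-stable HepG2 cells to compounds at 15 concentrations in the presence of 50 nM CITCO final.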

[8] = target: Nuclear receptor subfamily 1 group I member 3 (Homo sapiens) (UniProt Q14994); experiment: qHTS assay to identify small molecule agonists of the constitutive androstane receptor (CAR) signaling pathway (AID 1224839); note: nearly all actives have a fitted effect of over 15% in size; note: potency is the fitted concentration of half-maximal effect;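 for activation: HepG2 cells stably carrying human CAR and a CYP2B6 luciferase reporter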
In short: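 HepG2 cells stably co-transfected with hCAR and a CYP2B6-2.2kb luciferase reporter; compounds at 15 concentrations with 0.75 uM PK11195 present. After 24 hr at 37 C, luciferase read by ONE-Glo luminescence.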

[9] = qHTS assay to identify small molecule antagonists of the estrogen related receptor signaling pathway with the pleiotropic PPARgamma coactivator (PGC) from Tox21 10K library - cell viability counter screen (AID 1224840; active = well fitted cell-killing curve with a large enough effect in the repeat runs, not every such curve was filed as active; note: nearly all actives have a fitted effect of over 40% in size; note: potency is the fitted concentration of half-maximal effect)
In short: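 Here the PGC/ERR cells serve as a cytotoxicity control: they are exposed to compounds for 17.5 hours at 37 C, and live-cell signal is quantified using CellTiter-Fluor fluorescence.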

[10] = target: Thyrotropin receptor (Homo sapiens) (UniProt P16473); experiment: qHTS assay to identify small molecule agonists of the thyroid stimulating hormone receptor (TSHR) signaling pathway (AID 1224843; calls by dose curve; note: nearly all actives have a fitted effect of over 45% in size; note: potency is the fitted concentration of half-maximal effect)
Chain of Thyrotropin receptor (Homo sapiens) (P16473 whole entry, looked up): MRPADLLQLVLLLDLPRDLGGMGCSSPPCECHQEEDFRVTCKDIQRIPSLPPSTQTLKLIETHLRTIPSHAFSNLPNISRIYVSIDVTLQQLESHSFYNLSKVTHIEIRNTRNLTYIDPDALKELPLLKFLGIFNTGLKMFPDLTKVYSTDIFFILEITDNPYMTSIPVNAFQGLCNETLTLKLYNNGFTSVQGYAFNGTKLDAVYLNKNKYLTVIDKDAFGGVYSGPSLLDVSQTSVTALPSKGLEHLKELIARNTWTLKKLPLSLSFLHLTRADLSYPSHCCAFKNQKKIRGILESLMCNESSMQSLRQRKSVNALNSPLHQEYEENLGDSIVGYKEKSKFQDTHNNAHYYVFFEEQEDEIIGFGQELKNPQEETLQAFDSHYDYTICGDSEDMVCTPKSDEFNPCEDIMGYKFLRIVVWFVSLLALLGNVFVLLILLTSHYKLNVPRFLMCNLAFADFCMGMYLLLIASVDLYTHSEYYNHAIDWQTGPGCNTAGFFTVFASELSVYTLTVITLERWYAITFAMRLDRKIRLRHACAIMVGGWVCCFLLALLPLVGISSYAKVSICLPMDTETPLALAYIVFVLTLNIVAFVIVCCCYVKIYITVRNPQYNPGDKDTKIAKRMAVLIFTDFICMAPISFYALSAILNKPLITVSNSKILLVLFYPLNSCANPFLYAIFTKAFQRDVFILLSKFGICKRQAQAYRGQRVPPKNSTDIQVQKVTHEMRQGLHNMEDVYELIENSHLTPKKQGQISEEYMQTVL
In short: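 TSHR-expressing HEK293 cells (800 per well) were exposed to compounds for 30 min at room temperature. cAMP was then detected by HTRF competition with cAMP-d2 and anti-cAMP cryptate, read after 1 h at room temperature. Fifteen concentrations, triplicate.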

[11] = qHTS assay to identify small molecule agonists of the hypoxia (HIF-1) signaling pathway - cell viability counter screen (AID 1224844; calls by dose curve; note: nearly all actives have a fitted effect of over 50% in size; note: potency is the fitted concentration of half-maximal effect)
In short: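 Multiplexed with the HRE beta-lactamase assay, this viability read used CellTiter-Glo luminescence (30 min, RT) on HRE-bla ME-180 cells treated 17 hrs with compounds in 0.5% dialyzed FBS medium.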

[12] = qHTS assay to identify small molecule agonists of the constitutive androstane receptor (CAR) signaling pathway - cell viability counter screen (AID 1224836); note: nearly all actives have a fitted effect of over 45% in size; note: potency is the fitted concentration of half-maximal effect
In short: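 HepG2 cells stably carrying hCAR and a CYP2B6-2.2kb reporter; 15-concentration compounds plus PK11195 (final 0.75 uM), 23 hr at 37 C/5% CO2. Viability read by CellTiter-Fluor fluorescence.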

[13] = qHTS assay to identify small molecule antagonists of the estrogen related receptor signaling pathway with the pleiotropic PPARgamma coactivator (PGC) from Tox21 10K library (AID 1224841; call rule not given here; note: actives are mostly falling curves and most rising ones were filed inactive; nearly all actives have a fitted effect of over 50% in size; note: potency is the fitted concentration of half-maximal effect)
In short: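 Each well held 2,000 PGC/ERR cells, pre-incubated six hours (37 C, 5% CO2). Test substances in DMSO were added by pin tool and left for 18 h at 37 C before luciferase detection by One-Glo.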

[14] = qHTS assay to identify small molecule agonists of the estrogen related receptor signaling pathway with the pleiotropic PPARgamma coactivator (PGC) from Tox21 10K library (AID 1224842); note: nearly all actives have a fitted effect of over 15% in size; note: potency is the fitted concentration of half-maximal effect
In short: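 PGC/ERR reporter cells (NTP line) were seeded 2,000 per well, rested 6 h at 37 C/5% CO2, then pin-dosed with compounds in DMSO for 18 h at 37 C; luciferase read by One-Glo luminescence after 30 min at room temperature.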

[15] = qHTS assay to identify small molecule antagonists of the estrogen related receptor (ERR) signaling pathway - cell viability counter screen (AID 1224818);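 note: viability measured after 17.5 h of compound exposure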
In short: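 In the same ERR cell assay, compound-treated wells (17.5 h, 37 C) were multiplexed with a fluorogenic viability reagent, CellTiter-Fluor, read after 30 min to flag cytotoxic substances.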

[16] = qHTS assay to identify small molecule antagonists of the estrogen related receptor (ERR) signaling pathway (AID 1224819;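 note: luminescence from an ERR-driven luciferase reporter measured with One-Glo reagent; nearly all actives have a fitted effect of over 50% in size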)
In short: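 qHTS in ERR cells, 2,000/well, 1536 format. Cpd (DMSO) added after 6 h settle, 18 h 37 C. One-Glo luminescence, 30 min RT.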

[17] = qHTS assay to identify small molecule agonists of the estrogen related receptor (ERR) signaling pathway (AID 1224820)
In short: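 Quantitative HTS of the LOPAC library used NTP ERR reporter cells treated 18 h at 37 C. Signal is luminescence after One-Glo addition and a 30 min room-temperature incubation.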

[18] = system: estrogen-related receptor alpha (ERRalpha) with PGC-1alpha coactivator, human; experiment: qHTS assay to identify small molecule antagonists of the estrogen related receptor signaling pathway with the pleiotropic PPARgamma coactivator (PGC) (AID 1224821; calls by dose curve)
In short: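 Quantitative HTS for antagonism: PGC/ERR cells received compounds after 6 h attachment and were incubated 18 h at 37 C, with luminescence (One-Glo) as the endpoint.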

[19] = qHTS assay to identify small molecule antagonists of the estrogen related receptor signaling pathway with the pleiotropic PPARgamma coactivator (PGC) cell viability counter screen (AID 1224822)
In short: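 Compounds in DMSO, with positive and negative controls, were applied to PGC/ERR cells (2,000/well) and left 17.5 h at 37 C before CellTiter-Fluor detection.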

[20] = qHTS assay to identify small molecule agonists of the estrogen related receptor signaling pathway with the pleiotropic PPARgamma coactivator (PGC) (AID 1224823)
In short: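 Cell-based luciferase assay in the NTP-supplied PGC/ERR line, 2,000 cells/well; 18 h compound exposure at 37 C, luminescence after One-Glo.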

Measured: Potency

C=C(C)C#N
inactive: [1] | [2] | [3] | [4] | [5] | [6] | [7] | [8] | [9] | [10] | [11]

CC(C)(c1ccccc1)c1ccc(O)cc1
inactive: [1] | [3] | [12] | [6] | [7] | [9]
active: [2] 61.1 µM | [8] 27.1 µM and 13.7 µM | [10] 60.6 µM and 54.5 µM

O=NN1CCOCC1
inactive: [1] | [2] | [3] | [4] | [12] | [6] | [9] | [10] | [11]

N#CC(c1ccccc1)c1ccccc1
not listed: [5] | [12] | [15] | [16] | [17] | [18] | [19] | [20]
inactive: all other assays above

CC(C)(O)C#N
inactive: [1] | [2] | [3] | [4] | [12] | [6] | [7] | [8] | [9] | [10] | [11]

CSc1nc(NC(C)C)nc(NC(C)C)n1
inactive: [1] | [2] | [3] | [4] | [12] | [6] | [7] | [9] | [13] | [14] | [11]

O=S(=O)(O)C(F)(F)C(F)(F)C(F)(F)C(F)(F)C(F)(F)C(F)(F)C(F)(F)C(F)(F)F
active: [11] 33 µM and 49 µM and 12.3 µM
inactive and 5.45 µM (active): [13]
not listed: [2] | [3] | [5] | [7] | [8] | [12]
inactive: all other assays above

C[N+](C)(C)CC(=O)[O-]
inactive: [1] | [4] | [12] | [6] | [9] | [11]

CCOS(=O)(=O)OCC
54.5 µM (active) and inactive: [4]
inactive: [1] | [5] | [12] | [6] | [7] | [8] | [9] | [10] | [11]

CC[n+]1c(-c2ccccc2)c2cc(N)ccc2c2ccc(N)cc21
active: [4] 24.2 µM and 6.68 µM | [6] 30.5 µM | [7] 21.6 µM and 13.3 µM | [9] 24.2 µM
inactive: [1] | [5] | [8]
21.8 µM (active) and inactive: [11]

Nc1ccc([N+](=O)[O-])cc1N
13.7 µM (active) and inactive: [2]
21.9 µM (active) and inactive: [11]
inactive: [13] | [14]
active: [3] 68.5 µM and 68.6 µM | [4] 48.5 µM and 24.3 µM | [12] 48.5 µM | [6] 61.1 µM and 27.3 µM | [9] 43.2 µM

NN=C(N)N
inactive: [1] | [15] | [19] | [4] | [12] | [6] | [9] | [11]

CCOP(=O)(O)OCC (tested in a mixture with another compound)
inactive: [11]
inactive and 60.6 µM (active): [1] | [9]
inactive and 54 µM (active): [4]

CC(C)=CC1C(C(=O)OCN2C(=O)C3=C(CCCC3)C2=O)C1(C)C (centres undefined)
inactive: [1] | [4] | [12] | [6] | [9] | [14] | [11]

O=C(O)CF
inactive: [1] | [4] | [12] | [6] | [9] | [10] | [11]

CCCCOCCOC(C)=O
inactive: [1] | [4] | [5] | [6] | [7] | [8] | [9] | [13] | [14] | [10] | [11]

CC(C)Nc1ccc(Nc2ccccc2)cc1
inactive: [7]
active: [4] 27.2 µM and 61.1 µM | [5] 31.6 µM and 35.6 µM | [6] 54.3 µM | [8] 13.6 µM and 27.3 µM | [9] 43.1 µM
54.3 µM (active) and inactive: [13]
inactive and 19.3 µM (active): [14]

Clc1cccc(C(Cl)(Cl)Cl)n1
inactive: [1] | [4] | [6] | [9] | [11]

CCC1(c2ccc(N)cc2)CCC(=O)NC1=O (centres undefined)
not listed: [2] | [3] | [5] | [7] | [8] | [10]
inactive: all other assays above

Cl
inactive: [1] | [4] | [12] | [6] | [9] | [11]

C[N+](C)(C)C
inactive: [1] | [3] | [4] | [5] | [6] | [7] | [8] | [9] | [10] | [11]

Cc1cc(Cl)ccc1N=CN(C)C
inactive: [1] | [4] | [5] | [6] | [9] | [13] | [14] | [10] | [11]
